Source: PubChem BioAssay (Broad Institute)
Wnt bcat act: activates Wnt/beta-catenin signaling in a reporter cell assay; 300,000 compounds, 1.2% hits; activation, % at 9.35 µM; activator, plate reader; AID 743398; in the data active = activation above about 30%, passing the limit was not always enough; inconclusive = no clear call, values can overlap the other calls;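 note: 0% = neutral control wells and 100% = positive control wells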
HSF1 inhib: HSF1 inhibition. NIH3T3-HGL HSE-luciferase, MG132-induced, luminescence 8 h; hits give low values. activity change, negative = inhibition, % at 7.5 µM (by protocol). 300,000 compounds, 0.77% hits;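 active = more than half of replicate wells show activity change below -50%, luminescence cut by over half; inconclusive = some wells, but at most half, below -50%; inactive = no replicate well below -50%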;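 note: luciferase reports HSF-1 transcriptional activity via heat shock element; 0% = median of DMSO wells and -100% = zero luminescence signal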
HSF1 activator: increases HSF-1 driven luciferase reporter signal. NIH3T3-HGL HSF-1 luciferase reporter, MG132, 8 h; 100% = twice DMSO control signal. activation, % at 9 µM. 300,000 compounds, 1.7% hits. AID 504408;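 active = mean replicate activation of at least 50% with a set share of replicates each reaching 50%; inconclusive = only one of those two conditions met; inactive = mean below 50% and too few replicates reaching it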;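 note: 0% = median of the neutral control wells and 100% = twice that signal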
MITF TRPM1 HTS: increases MITF-driven TRPM1 promoter luciferase signal; activation, % at 12.5 µM; SK-MEL-5 TRPM1-promoter luciferase, 24 h; % of positive control, neutral wells = 0; 300,000 compounds, 0.75% hits; AID 588334;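 active = mean activation of at least 80% with every replicate also reaching 80%; inconclusive = mean reaches 80% but some replicate falls short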;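 note: 0% = neutral control wells and 100% = parthenolide positive control wells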
esBAF inh: SWI/SNF esBAF complex inhibition; mouse ES cells, Bmi1-luciferase knock-in reporter, 24 h; 100% = twice the neutral-well signal; reporter increase, % at 12.5 µM; 350,000 compounds, 2% hits; AID 602393; in the data active = activation above about 40%; inconclusive = no clear call, values can overlap the other calls;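 note: 0% = median of the plate's neutral control wells and 100% = double that signal; a rise in the Bmi1 reporter signal indicates esBAF inhibition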
Starred values were filed as active, the others as inactive. Rows were chosen to be rich in hits. Some 3.9% of all compounds tested hit in one or more screens of this group.

How did CCN1CCc2c(sc(NC(=O)c3cc4ccccc4cc3OC)c2C(N)=O)C1 do in these assays?
Wnt bcat act: -3.2; HSF1 inhib: -50.9*; HSF1 activator: -63.7; MITF TRPM1 HTS: -34.9

What do the screens show for `CCNC(=O)C[C@@H]1CC[C@@H]2[C@@H](COc3ccc(NC(=O)Nc4cccc(OC)c4)cc3C(=O)N2C)O1`?
esBAF inh: 3.9

What do the screens show for `Cc1ccn2cc(-c3cccc(S(=O)(=O)N4CC(C)OC(C)C4)c3)nc2c1` (configuration not stated)?
Wnt bcat act: 0.0; HSF1 inhib: 1.9; HSF1 activator: 3.1; MITF TRPM1 HTS: 0.2; esBAF inh: 8.0

What do the screens show for `COc1ccc(NC(=O)N(C)C[C@@H]2Oc3ccc(NC(=O)C4CCCCC4)cc3CC(=O)N([C@H](C)CO)C[C@H]2C)cc1`?
esBAF inh: 1.3

What do the screens show for `COCC(=O)N1C[C@H](C)[C@@H](OC)CN(C)C(=O)c2cc(NC(=O)c3cnccn3)ccc2OC[C@@H]1C`?
esBAF inh: -2.3

Results for CSc1sc(C(=O)OC(C)C)c2c1C(=O)CC(C)(C)C2 ?
Wnt bcat act: 0.6; HSF1 inhib: 29.7; HSF1 activator: 52.8*

Results for Cc1cccc(NC(=O)c2sc3nc(N)c(C#N)cc3c2N)c1 ?
HSF1 inhib: -1.3; HSF1 activator: 18.8; MITF TRPM1 HTS: 106.3*

Results for CC(C)Oc1cccc(C(=O)Nc2ccc(Br)cc2F)c1 ?
Wnt bcat act: -2.1; HSF1 inhib: 4.7; HSF1 activator: 38.5; MITF TRPM1 HTS: 101.2*

How did Cc1ccc(-c2cc(C(=O)N3CCCc4ccccc43)no2)cc1 do in these assays?
Wnt bcat act: 11.3; HSF1 inhib: 41.0; HSF1 activator: 47.8; MITF TRPM1 HTS: inconclusive; esBAF inh: 71.8*

What do the screens show for `CO[C@H]1CN(C)C(=O)c2ccc(NS(=O)(=O)c3ccccc3Cl)cc2OC[C@H](C)NC[C@@H]1C`?
esBAF inh: 5.3

Results for COc1ccc(/C=C2\SC(=O)N(CCNC(=O)C3CC4C=CC3C4)C2=O)cc1 (configuration not stated) ?
Wnt bcat act: -1.4; HSF1 inhib: 24.9; HSF1 activator: 16.8; MITF TRPM1 HTS: 136.1*

Results for CCCCNC(=O)Nc1nnc(C(C)(C)C)s1 ?
Wnt bcat act: -3.6; HSF1 inhib: 27.1; HSF1 activator: 55.9*; MITF TRPM1 HTS: 8.3; esBAF inh: 16.2

Results for S=C(NCCN1CCOCC1)N1CCN(c2cccc(Cl)c2)CC1 ?
Wnt bcat act: -0.2; HSF1 inhib: -2.7; HSF1 activator: -0.6; MITF TRPM1 HTS: -0.7; esBAF inh: -5.6

What do the screens show for `Cc1ccc(CN2C(=O)CSC2c2cccnc2)cc1` (configuration not stated)?
Wnt bcat act: -2.9; HSF1 inhib: -7.3; HSF1 activator: -3.2; MITF TRPM1 HTS: -2.9; esBAF inh: 2.1

What do the screens show for `CC(C)NC(=O)Cc1ccc(Br)cc1`?
Wnt bcat act: 2.8; HSF1 inhib: -5.2; HSF1 activator: 17.3; MITF TRPM1 HTS: 0.4; esBAF inh: -4.1

How did O=C(CN1CCCC1)Nc1c2c(cc3c1CCC3)CCC2 do in these assays?
Wnt bcat act: -0.1; HSF1 inhib: -64.1*; HSF1 activator: -70.9; MITF TRPM1 HTS: 1.2

What do the screens show for `O=C(Nc1nc(-c2ccc3c(c2)OCO3)cs1)C1CC1`?
Wnt bcat act: -1.2; HSF1 inhib: 27.3; HSF1 activator: 43.6; MITF TRPM1 HTS: 92.6*; esBAF inh: 7.4

What do the screens show for `COc1ccc(CC(=O)O/N=C(\N)c2ccc(OC)cc2)cc1`?
Wnt bcat act: 22.9; HSF1 inhib: 11.0; HSF1 activator: 18.0

Results for c1ccc(CCc2nc(-c3ccccn3)no2)cc1 ?
HSF1 inhib: 20.9; HSF1 activator: 33.8; MITF TRPM1 HTS: 127.6*; esBAF inh: 35.2

How did C[C@H](CO)N1C[C@H](C)[C@@H](CN(C)Cc2ccccc2)Oc2ccc(NC(=O)C3CC3)cc2C1=O do in these assays?
esBAF inh: 1.4

How did C[C@@H]1CN([C@H](C)CO)C(=O)c2cc(C3=CCCC3)cnc2O[C@@H]1CN(C)C(=O)Nc1ccccc1 do in these assays?
esBAF inh: -2.1

How did O=C(NC1CCCCCC1)c1c(O)c2ccccc2[nH]c1=O do in these assays?
MITF TRPM1 HTS: 98.9*; esBAF inh: 45.6*

How did O=C(/C=C/c1ccc(Cl)c(Cl)c1)Nc1cccnc1 do in these assays?
Wnt bcat act: 2.4; HSF1 inhib: 16.2; HSF1 activator: 14.6; MITF TRPM1 HTS: inconclusive; esBAF inh: 41.8*

What do the screens show for `CCC(=O)Nc1ccc2c(c1)OC[C@H](C)N(C(C)=O)C[C@H](C)[C@H](OC)CN(C)C2=O`?
esBAF inh: -5.2

What do the screens show for `O=C(Nc1cnccn1)Nc1ccccc1Cl`?
Wnt bcat act: 11.8; HSF1 inhib: 4.0; HSF1 activator: 24.5; MITF TRPM1 HTS: 6.9; esBAF inh: 7.2

How did O=C(Nc1ccc(Cl)cc1-c1nc2ccccc2s1)c1ccco1 do in these assays?
HSF1 inhib: -3.8; HSF1 activator: 7.4; esBAF inh: 12.0

What do the screens show for `O=C(NC1CCCC1)C1CCN(C(=O)c2ccc(Cl)cc2)CC1`?
Wnt bcat act: -0.9; HSF1 inhib: 15.6; HSF1 activator: 54.0*; MITF TRPM1 HTS: -8.7; esBAF inh: -7.2

How did Cc1noc(C)c1S(=O)(=O)Nc1ccc2c(c1)C(=O)N([C@H](C)CO)C[C@H](C)[C@@H](CN(C)S(C)(=O)=O)OCCCC[C@H](C)O2 do in these assays?
esBAF inh: -4.0

How did CN(Cc1nc(-c2ccccc2)no1)C1CCOCC1 do in these assays?
Wnt bcat act: 40.8*; HSF1 inhib: 9.4; HSF1 activator: -5.1; MITF TRPM1 HTS: 65.2; esBAF inh: 30.9

How did Cc1ccc2c(C)c(C(=O)N3CCN(Cc4ccc5c(c4)OCO5)CC3)oc2c1C do in these assays?
Wnt bcat act: 8.3; HSF1 inhib: 12.0; HSF1 activator: 17.5; MITF TRPM1 HTS: 50.0; esBAF inh: 78.8*

What do the screens show for `C/C(=N\NC(=O)c1csc(C)c1C)c1ccco1`?
Wnt bcat act: 27.8; HSF1 inhib: 46.0; HSF1 activator: 63.3*; MITF TRPM1 HTS: 16.8; esBAF inh: -11.7

Results for CC(C)(C)c1ccc(/C=C/C(=O)Nc2cccnc2)cc1 ?
Wnt bcat act: 31.0*; HSF1 inhib: 22.2; HSF1 activator: 38.8; MITF TRPM1 HTS: 108.5*; esBAF inh: 25.7

What do the screens show for `Cc1ccc2oc(-c3ccccc3)nc2c1`?
HSF1 inhib: 35.5; HSF1 activator: 69.1*; MITF TRPM1 HTS: 21.9

Results for CCOC(=O)c1c(C)n(CCOc2ccccc2)c2ccc(O)cc12 ?
Wnt bcat act: 2.9; HSF1 inhib: 28.3; HSF1 activator: 68.6*; MITF TRPM1 HTS: -6.8; esBAF inh: -7.6

Results for C/C(CC(=O)NCc1ccccc1)=N\NC(=O)c1cnccn1 ?
Wnt bcat act: -0.4; HSF1 inhib: -1.1; HSF1 activator: 8.6; MITF TRPM1 HTS: -2.2

How did Fc1cccc(F)c1/C=C/c1ccc2ccccc2n1 do in these assays?
HSF1 inhib: -18.4; HSF1 activator: -10.5; MITF TRPM1 HTS: -5.8
